Out of some 24,000 compounds screened, fewer than 10 were called active. Not shown: some 9% with an inconclusive outcome.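 The calls were made as follows: active = fluorescent ligand binding to cells raised by more than 40% of the manganese-induced maximum; inconclusive = compound's own fluorescence above 85% of the ligand control signal; inactive = the rest.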 Only a sample is shown.
Target: Integrin alpha-4 (Homo sapiens) (UniProt P13612)
Assay: increased LDV-FITC ligand binding on VLA-4 – Jurkat cells, flow cytometry, primary screen (AID 528);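 also: 0% = ligand binding without compound and 100% = manganese-stimulated maximal binding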
Settings: active compounds read high, screened at 10 µM (by protocol)

Chain of Integrin alpha-4 (Homo sapiens) (P13612 whole entry, looked up): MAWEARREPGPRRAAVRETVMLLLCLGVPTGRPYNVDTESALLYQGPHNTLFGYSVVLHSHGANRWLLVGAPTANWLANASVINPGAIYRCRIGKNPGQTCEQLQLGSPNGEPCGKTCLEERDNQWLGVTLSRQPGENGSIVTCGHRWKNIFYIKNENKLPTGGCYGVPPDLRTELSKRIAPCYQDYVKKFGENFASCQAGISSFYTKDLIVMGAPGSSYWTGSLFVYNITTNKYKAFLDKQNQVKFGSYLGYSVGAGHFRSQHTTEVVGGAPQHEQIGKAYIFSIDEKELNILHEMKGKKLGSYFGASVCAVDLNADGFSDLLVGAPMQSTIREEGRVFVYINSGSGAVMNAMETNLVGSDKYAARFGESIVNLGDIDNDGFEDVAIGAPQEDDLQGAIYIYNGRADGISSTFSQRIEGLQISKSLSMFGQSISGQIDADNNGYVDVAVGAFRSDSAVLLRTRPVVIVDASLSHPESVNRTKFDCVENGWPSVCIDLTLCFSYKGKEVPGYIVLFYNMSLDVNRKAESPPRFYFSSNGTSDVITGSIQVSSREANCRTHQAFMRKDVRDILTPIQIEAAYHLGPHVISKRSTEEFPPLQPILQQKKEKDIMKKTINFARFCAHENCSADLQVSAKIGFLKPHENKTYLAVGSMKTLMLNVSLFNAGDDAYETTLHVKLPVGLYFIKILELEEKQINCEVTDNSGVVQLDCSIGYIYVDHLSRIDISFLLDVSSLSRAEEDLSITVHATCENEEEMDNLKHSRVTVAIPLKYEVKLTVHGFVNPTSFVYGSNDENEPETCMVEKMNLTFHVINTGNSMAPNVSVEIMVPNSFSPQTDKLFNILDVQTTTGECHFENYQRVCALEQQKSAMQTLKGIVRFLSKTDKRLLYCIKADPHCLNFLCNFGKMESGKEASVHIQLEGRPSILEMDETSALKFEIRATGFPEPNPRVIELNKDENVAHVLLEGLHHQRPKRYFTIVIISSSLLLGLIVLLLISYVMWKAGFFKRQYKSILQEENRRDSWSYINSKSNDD

activation, inactive:
CCOc1ccc(-n2c(SC(C)C(=O)OC)nc3c(c2=O)SCC3)cc1 (centres undefined) 0%, O=C(NCc1ccco1)C1CCCN(S(=O)(=O)c2cnc[nH]2)C1 (centres undefined) -5%, O=C(Nc1nsc(-c2ccccc2)n1)c1ccncc1 4%, COc1nc(Oc2ccc(=O)n(C)n2)nc(N(C)C)n1 4%, C=CCOc1ccc(C2/C(=C(\O)c3c(C)[nH]c(C(=O)OC)c3C)C(=O)C(=O)N2CCN(C)C)cc1 (centres undefined) -6%, CCOC(=O)C1CCN(C(=O)c2oc3ccc(S(=O)(=O)N4CCCCCC4)cc3c2C)CC1 -3%, O=C(O)c1ccc(NC(=O)c2cccs2)cc1 -2.5%, CCC1Oc2ccc(Cl)cc2N(CC(=O)O)C1=O (centres undefined) 2%, CCOC(=O)CSc1nnc(NC(=O)c2cccc(S(=O)(=O)N3CCCCC3)c2)s1 0.5%, CCC(=O)c1ccc(OCC(O)CN2C(=O)NC(C)(C)C2=O)cc1 (centres undefined) -4%, Cc1ccc(-c2cc(C(F)(F)F)n3nc(C(=O)N4CCCC4)cc3n2)cc1 -1%, Cc1ccc(CNC(=O)CN2CCN(Cc3ccc(Cl)cc3)C2=O)cc1 -2%, CCn1c(SCC(=O)Nc2ccc3c(c2)OCCO3)nc2c(c1=O)SC(C)C2 (centres undefined) -4%, CS(=O)(=O)NCc1ccc(C(=O)NCc2ccccc2)cc1 1%, CCCC(=O)Nc1nnc(CC(=O)OCC)s1 -0.5%, O=C(CC1Oc2ccccc2NC1=O)NCCCN1CCN(Cc2ccccc2)CC1 (centres undefined) -1%, CCC1CCCCN1CCNS(=O)(=O)c1ccc2c(c1)CCN2C(C)=O (centres undefined) -4%, Cc1oc(-c2cccc(Cl)c2)[n+]([O-])c1C 8%, CCOC(=O)CN1C(=O)C(O)(CC(=O)c2ccccn2)c2ccccc21 (centres undefined) 4%, CCOc1ccc(S(=O)(=O)n2ccnc2)c2ccccc12 1%, Cn1c(=O)c2c(nc(N3CCCCCC3)n2CC(=O)c2ccc(Br)cc2)n(C)c1=O -1%, CCOc1ccc(OCC)c(NC(=O)C(NS(=O)(=O)c2ccc3c(c2)oc(=O)n3C)C(C)C)c1 (centres undefined) -2%, Cn1cccc1Cc1nnc(SCC(=O)NCc2ccc3c(c2)OCO3)n1CCc1ccccc1 -4%, Cn1c(=O)[nH]c(=O)c2c1nc(CN(Cc1ccccc1)Cc1ccccc1)n2CCN1CCOCC1 -6%, C=CCn1c(=N)n(CC(O)COc2ccc(OC)cc2)c2ccccc21 (centres undefined) 0%, CCOc1cc(C(=O)Nc2ncccn2)cc(OCC)c1OCC 11.5%, Cc1nnc(C)n1/N=C/c1ccc(C(C)C)cc1 -4%, N#CCCN1CCN(S(=O)(=O)c2ccc(S(=O)(=O)NC3CC3)cc2)CC1 1%, Cc1nnc(NC(=O)CCC(=O)N2CCC(C)CC2)s1 -0.5%, O=C(CCn1c(=S)[nH]c2ccccc2c1=O)NCCCN1CCCC1=O 5%, CC(=O)c1c(N)n(C)c(=O)n(C)c1=O 9%, CCCn1nnc2sc3c(c2c1=O)CCC(C)C3 (centres undefined) 4%, CC1CCCN(C(=O)c2ccc3c(c2)C(=O)N(CCC2=CCCCC2)C3=O)C1 (centres undefined) 0%, CCCCC(=O)N(c1ccc(OC)cc1)C1C=CS(=O)(=O)C1 (centres undefined) -1%, CCCCn1c(=S)[nH]c2ncccc2c1=O 1%, O=S1(=O)CC(NCc2ccccc2)C(Nc2ccc(Cl)cc2)C1 (centres undefined) -8%, CCCCCCn1c(CN2CCCCC2)nc2c1c(=O)n(C)c(=O)n2C -6%, COc1ccccc1C(=O)N1CCN=C1SCc1cccnc1 2%, Cc1ccc(S(=O)(=O)N2C3C=CC(C3)C2C(=O)O)cc1 (centres undefined) 5%, COc1cccc(N(C(=O)c2ccn[nH]2)C2(C(=O)Nc3c(C)cccc3C)CCCCC2)c1 3%, CCOC(=O)C1CCN(C(=O)C2CCN(S(=O)(=O)N3CCCC3)CC2)CC1 6%, COc1ccc(-c2nc(CS(=O)CC(=O)NCc3cccnc3)c(C)o2)cc1OC (centres undefined) 3%, Cc1noc(C)c1S(=O)(=O)N1CCCC(C(=O)Nc2nccs2)C1 (centres undefined) 0%, CCN(CC)S(=O)(=O)N1CCC(C(=O)NC(C)CCc2ccccc2)CC1 (centres undefined) 3%, COc1cccc(-n2c(Cc3cc(=O)[nH]c(=O)[nH]3)nnc2SCC(=O)Nc2ccccc2)c1 5%, Cc1cccc(N2C(=O)SC(N(CC(=O)O)c3cccc(C)c3)C2=O)c1 (centres undefined) 7%, CCN(Cc1ccccc1)C(=O)CSc1nc(C)cc2c1C(=O)OC2 -9%, CCOc1ccc(CNC(=O)C2CCC(=O)N2C2CCCC2)cc1OC (centres undefined) -7%, O=C(CN1CCN(S(=O)(=O)c2ccc(F)cc2)CC1)Nc1ccccc1F -1%, COc1ccc(OC)c(N=Cc2c(O)[nH]c3ccccc23)c1 8%, O=C1c2cccnc2C(=O)N1Cc1cccs1 0%, COc1ccccc1CNC(=O)CCn1c(=O)sc2ccccc21 5%, CSCCC(NC(=O)C1CCC(C)CC1)C(=O)NCc1ccco1 (centres undefined) 3%, CC(=O)c1c(C)c[nH]c1C 3%, CCOC(=O)c1cnc(-n2nc(C)cc2C)nc1Nc1cccc(C(C)=O)c1 0%, CCOc1cc(/C=N/n2cnnc2)c(Br)cc1O 9%, CC1CN(C(=O)c2ccc3c(c2)OCO3)OC(c2ccccc2)O1 (centres undefined) 4%, CCOC(=O)N1CCN(C(=O)c2n[nH]c(=O)c3ccccc23)CC1 -9%, CCOC(=O)N1CCN(S(=O)(=O)c2cc3c(cc2C)NC(=O)CO3)CC1 -8%, Cc1oc(-c2ccccc2F)nc1CS(=O)(=O)CC(=O)NCCCN(C)C1CCCCC1 -7%, O=C(NCc1cccnc1)c1ccc(CS(=O)(=O)c2ccc(Br)cc2)o1 3%, CCOC(=O)c1ccc(-n2c(C)nc3c(cnn3-c3ccccc3C)c2=O)cc1 -2.3%, CCOc1cc2[nH]c(=O)n(CCC(=O)NCc3ccc(OC)cc3)c(=O)c2cc1OCC 1%, COc1ccccc1NC(=O)CN1CCN(S(=O)(=O)c2ccc(Br)cc2)CC1 1%, O=C(O)CCC(=O)Nc1ccc(N2CCOCC2)cc1 2%, S=C1SCN(CCN2CCOCC2)CN1Cc1ccccc1 -3%, Cc1ccc(S(=O)(=O)NCCN2CCOCC2)cc1C -2%, CN1CCCc2cc(C#N)c(=O)[nH]c21 -3%, CCN1CCN(c2ncnc3c2oc2nc(C)c4c(c23)CC(C)(C)OC4)CC1 9%, CCOc1ccc(NC(=O)CC2NCCNC2=O)cc1 (centres undefined) 0.7%, O=C(CN1CCOCC1)N1CCCc2c1c(=O)oc1ccc(OCc3ccccc3)cc21 -5%, Cc1ccc2nc3n(c(=O)c2c1)CCC3 5%, CCOC(=O)Cn1c(N)c(C(=O)OC)sc1=S -9%, CCOc1ccc(/C(O)=C2/C(=O)C(=O)N(Cc3cccnc3)C2c2ccc(N(C)C)cc2)c(C)c1 (centres undefined) -4%, CCOC(=O)C1CCN(C(=O)C2CCN(S(=O)(=O)CC)CC2)CC1 0%, Cn1nnnc1SCc1cc(=O)[nH]c2ccccc12 -4%, O=C(CC(NCCN1CCOCC1)C(=O)O)Nc1cccc(Cl)c1 (centres undefined) 5%, CC(=O)Nc1cc(C(=O)O)ccc1S(=O)(=O)c1ccc(Cl)cc1 5%, O=C(c1ccc(=O)[nH]c1)N(Cc1ccco1)C1(C(=O)NC2CCCCC2)CCCCC1 8%, COC(=O)c1cc(S(=O)(=O)NC2CCN(Cc3ccccc3)CC2)cn1C 12%, CC(c1ccco1)N(C(=O)c1ccc(S(=O)(=O)N2CCCCC2)cc1)c1ccccn1 (centres undefined) -5%, O=C1CC(c2cccc(F)c2)C2=C(CCCC2=O)N1 (centres undefined) 0%, Cc1nc(NC(=O)C23CCC(C)(C(=O)O2)C3(C)C)sc1C (centres undefined) 2%, CC1Cc2nc(SCC(=O)Nc3ccccc3F)n(C)c(=O)c2S1 (centres undefined) -5.7%, Cc1ccc(C)c(NS(=O)(=O)c2cc(Br)cnc2N)c1 -9%, O=C1CC(c2cccc(Br)c2)C2=C(CCCC2=O)N1 (centres undefined) -3%, COc1cccc(NC(=O)Cn2cnc3sc(C)c(S(=O)(=O)N4CCN(C)CC4)c3c2=O)c1 1%, CCOC(=O)CSc1nnc(CNC(=O)c2cccs2)n1-c1ccccc1 -4%, O=C1N=C(N2CCOCC2)CS1 5%, C=CCOC(=O)C1=C(C)OC(N)=C(C#N)C1c1ccc(F)cc1 (centres undefined) -2.5%, CCOC(=O)c1ccc(Nc2cc(C)nc3nc(C)nn23)cc1 5%, COCCCNC(=O)CCc1nc2cccnc2n1Cc1ccc(OC)cc1 4%, COc1cccc(Oc2ccc(N)cc2)c1 8%, CCCN1CCN(C(=O)Cn2ncc3ccccc32)CC1 5%, Cc1cccc(N2CCN(C(=O)C3CCN(S(=O)(=O)c4cnc[nH]4)CC3)CC2)c1C 0%, COc1cccc(NC(=O)C2CCCN2C(=O)OCc2ccccc2)c1 (centres undefined) -5%, CC(=O)c1c(C)[nH]c(C(=O)NCCCN2CCCC2)c1C 1%, COc1cc2[nH]c(=S)n(CCN3CCCCC3C)c(=O)c2cc1OC (centres undefined) -3%, Cn1c(=O)cc(OCCCC(=O)N2CCN(c3ccccn3)CC2)c2ccccc21 -10%, Cc1cccn2c(=O)c3cc(C(=O)NCc4ccccn4)n(C)c3nc12 -2%, Cc1nc(SCC(=O)Nc2cc(C)on2)c2c3c(sc2n1)CCCC3 -3.5%, COc1ccc(C(=O)N(CCN2CCOCC2)CC(=O)NC2CCCC2)cc1OC 6.5%, O=C(CN1CCOc2ccccc21)N1CCC(Cc2ccccc2)CC1 -1%, CCOC(=O)CSc1nnc(CNC(=O)Cc2ccccc2)n1-c1ccccc1OC -3%, CC1CCC(NS(=O)(=O)c2ccc3c(c2)n(C)c(=O)c(=O)n3C)CC1 (centres undefined) 6%, COc1cc(OC)cc(-c2nc3nc(C)c(CCC(=O)NCc4ccco4)c(C)n3n2)c1 -2.7%, Cc1cc(C)nc(-n2nc(C)cc2NC(=O)c2ccc(Br)o2)n1 1.5%, Cc1nc2ccc(NC(=O)N3CCC(c4ccccc4)C3)cc2nc1C (centres undefined) -3%, O=C(CNS(=O)(=O)c1ccc(Br)s1)NCc1ccc2c(c1)OCO2 -4%

— PubChem BioAssay AID528 (NMMLSC, 2006)
